Test systems include K-562 leukemia; MALME-3M melanoma; MDA-MB-231 breast; RXF 393 renal; SF-295 CNS; SF-539 CNS; UACC-257 melanoma; M14 melanoma; HCT-15 colon; HT29 colon; SNB-75 CNS; SNB-19 CNS; U251 CNS; PC-3 prostate; SK-MEL-5 melanoma; UACC-62 melanoma; LOX IMVI melanoma; SK-MEL-28 melanoma; SK-MEL-2 melanoma; SF-268 CNS.
Holding throughout (experiment): NCI-60 one-dose screen, 48 h (100 = growth as untreated, 0 = no growth, -100 = all killed)
Holding throughout (conditions): 10 µM unless noted

The panel holds about 83,000 compounds, 20% with a hit somewhere; the sample as a whole holds those more often.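 Assay: single dose, 48 h. Readout: percent growth (0 = no net growth; negative = cell death). Active: <10.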 Unmarked numbers belong to inactive results. Activity calls are given as the source filed them.

Take `OC(Cc1cccnc1)c1ccccc1` (stereo not drawn): the growth in the assay on K-562 leukemia was 101%; in the assay on MALME-3M melanoma, 111%; with MDA-MB-231 breast, 92.1%; in the assay with RXF 393 renal it was 114%; with SF-295 CNS, 104%; in the assay on SF-539 CNS, 98.6%. Also, the growth in the assay with UACC-257 melanoma is 101%; in the assay with M14 melanoma, 106%; with HCT-15 colon, 104%; in the assay on HT29 colon, 106%; in the assay with SNB-75 CNS it was 99.7%; in the assay with SNB-19 CNS, 98.9%. For the same compound, the growth in the assay on U251 CNS is 98.1%; in the assay on PC-3 prostate it was 101%; in the assay with SK-MEL-5 melanoma, 102%; in the assay with UACC-62 melanoma, 97.4%; in the assay with LOX IMVI melanoma it was 101%; in the assay on SK-MEL-28 melanoma, 108%. Further, the growth in the assay on SK-MEL-2 melanoma is 102%.

As to `OC(CCC(O)(c1ccccc1)c1ccccc1)(c1ccccc1)c1ccccc1`, the growth with K-562 leukemia was 5.52% (active); in the assay with MALME-3M melanoma, 100%; in the assay on MDA-MB-231 breast, 81.5%; in the assay with RXF 393 renal, 80%; with SF-295 CNS it was 65.1%; in the assay on SF-539 CNS, 115%. Further, the growth in the assay on UACC-257 melanoma is 82.8%; with M14 melanoma, 96.1%; in the assay on HCT-15 colon, 100%; in the assay on HT29 colon it was 78.4%; in the assay with SNB-75 CNS, 83.9%; in the assay on SNB-19 CNS, 106%. Besides, the growth with U251 CNS was 87.7%; in the assay on PC-3 prostate, 24.4%; in the assay on SK-MEL-5 melanoma, 90.6%; in the assay on UACC-62 melanoma, 62.2%; in the assay on LOX IMVI melanoma it was 71.4%; with SK-MEL-28 melanoma, 112%. The growth in the assay with SK-MEL-2 melanoma was 97.5%.

With `COc1ccc(-c2cc(C(=O)Nc3nc4cc(C)c(C)cc4s3)nc3cc(-c4ccccc4)nn23)cc1OC`, the growth is 110% with K-562 leukemia; 101% with MALME-3M melanoma; 107% in the assay on MDA-MB-231 breast; 112% in the assay on RXF 393 renal; 112% with SF-295 CNS; 98.7% with SF-539 CNS. Besides, the growth in the assay on UACC-257 melanoma was 93%; in the assay with M14 melanoma, 103%; in the assay on HCT-15 colon, 111%; with HT29 colon, 93.1%; in the assay with SNB-75 CNS it was 87.9%; in the assay on SNB-19 CNS, 108%. For the same compound, the growth was 111% in the assay on U251 CNS; 110% in the assay with SK-MEL-5 melanoma; 107% in the assay on UACC-62 melanoma; 95.1% with LOX IMVI melanoma; 94.4% with SK-MEL-28 melanoma; 113% in the assay on SK-MEL-2 melanoma.

Regarding `Oc1[nH]c2ccccc2c1/C=c1/ccc2c(c1)N=C(c1cc(F)cc(F)c1)N=2`, the growth is 12.8% in the assay on K-562 leukemia; 101% in the assay on MALME-3M melanoma; 53.8% in the assay on MDA-MB-231 breast; 78.5% with RXF 393 renal; 80.8% in the assay with SF-268 CNS; 90.7% in the assay on SF-539 CNS. Also, the growth in the assay on UACC-257 melanoma was 98.7%; with M14 melanoma, 58.2%; in the assay with HCT-15 colon, 31.5%; in the assay with HT29 colon, 57.6%; with SNB-19 CNS, 67.9%; in the assay with U251 CNS, 53%. In addition, the growth in the assay on PC-3 prostate was 26.2%; with SK-MEL-5 melanoma, 69.5%; in the assay on UACC-62 melanoma it was 58.2%; with LOX IMVI melanoma it was 52%; in the assay on SK-MEL-28 melanoma, 77.4%; in the assay with SK-MEL-2 melanoma, 41.2%.

With `Cc1ccc(C(=O)Nc2ccc(Cl)cc2C(=O)NCc2ccccc2)cc1`, the growth in the assay with K-562 leukemia was 30%; with MALME-3M melanoma it was 88.9%; with MDA-MB-231 breast it was 95.8%; with RXF 393 renal it was 87.4%; with SF-268 CNS, 94.2%; in the assay on SF-539 CNS, 82.3%. Besides, the growth is 85.2% in the assay with UACC-257 melanoma; 74.9% with M14 melanoma; 23.3% in the assay with HT29 colon; 67.3% with SNB-75 CNS; 92.8% in the assay on SNB-19 CNS; 81.5% with U251 CNS. For the same compound, the growth is 76.6% with PC-3 prostate; 78.4% with SK-MEL-5 melanoma; 70.7% with UACC-62 melanoma; 83.7% with SK-MEL-28 melanoma; 51.7% with SK-MEL-2 melanoma.

With `COc1ccc2[nH]cc(/C=C3/C(=O)Nc4ccc(Cl)cc43)c2c1`, the growth with K-562 leukemia was 27.4%; with MALME-3M melanoma it was 31.5%; in the assay with MDA-MB-231 breast, 28.2%; in the assay with RXF 393 renal it was 21.3%; in the assay with SF-295 CNS, 53.1%; in the assay on SF-539 CNS it was 67.8%. The growth in the assay on UACC-257 melanoma is 68.5%; in the assay on M14 melanoma, 37.2%; in the assay with HCT-15 colon, 30.4%; in the assay on HT29 colon it was 17.5%; in the assay on SNB-19 CNS, 70.7%; in the assay on U251 CNS, 38%. In addition, the growth in the assay with PC-3 prostate is 64.6%; in the assay with SK-MEL-5 melanoma it was 55.2%; with UACC-62 melanoma it was 51.8%; in the assay on LOX IMVI melanoma it was 17.7%; with SK-MEL-28 melanoma, 81.1%.

`O=C(c1ccccc1)c1ccco1`: the growth with K-562 leukemia is 102%; in the assay with MALME-3M melanoma, 108%; in the assay on MDA-MB-231 breast it was 93.6%; with RXF 393 renal it was 131%; in the assay on SF-268 CNS it was 98.5%; in the assay on SF-539 CNS, 92.5%. The growth was 89.3% with UACC-257 melanoma; 98.7% with M14 melanoma; 103% with HT29 colon; 80.3% in the assay on SNB-75 CNS; 93.1% in the assay with SNB-19 CNS; 99.1% in the assay with U251 CNS. The growth with PC-3 prostate is 95.4%; with SK-MEL-5 melanoma, 106%; with UACC-62 melanoma, 93%; in the assay on LOX IMVI melanoma, 89.8%; in the assay on SK-MEL-28 melanoma, 111%; in the assay with SK-MEL-2 melanoma, 104%.

On to `NC(=O)SCC(=O)Nc1ccccc1-c1ccccc1`, for which the growth was 103% with K-562 leukemia; 158% with MALME-3M melanoma; 99.7% in the assay with MDA-MB-231 breast; 138% with RXF 393 renal; 109% with SF-295 CNS; 89.5% in the assay on SF-539 CNS. The growth with UACC-257 melanoma was 85.7%; in the assay on M14 melanoma it was 97.7%; in the assay on HCT-15 colon, 107%; in the assay with HT29 colon, 87.2%; in the assay with SNB-75 CNS, 138%; with SNB-19 CNS, 89.5%. In addition, the growth is 92.9% in the assay with U251 CNS; 90.2% with PC-3 prostate; 111% in the assay with SK-MEL-5 melanoma; 81.5% in the assay on UACC-62 melanoma; 116% in the assay with SK-MEL-28 melanoma; 88.9% in the assay with SK-MEL-2 melanoma.

In the case of `CCC(C)CC(C)C(=O)c1c(O)ccn(O)c1=O` (stereo not drawn), the growth in the assay with K-562 leukemia was 18.2%; with MALME-3M melanoma it was 42.1%; in the assay with MDA-MB-231 breast, 45.3%; with RXF 393 renal, 35.4%; in the assay on SF-268 CNS, 26.4%; in the assay on SF-539 CNS, 5.81% (active). The growth with UACC-257 melanoma is 27.1%; with M14 melanoma it was 15.5%; with HCT-15 colon it was 25.3%; in the assay on HT29 colon, 97.3%; with SNB-75 CNS it was 49.3%; in the assay on SNB-19 CNS, 18.6%. In addition, the growth is 11.1% with U251 CNS; 24.5% with PC-3 prostate; 25.3% in the assay on SK-MEL-5 melanoma; 3.01% (active) in the assay with UACC-62 melanoma; 29% with SK-MEL-28 melanoma; 41.9% with SK-MEL-2 melanoma.

For `COc1ccc(-c2nn(-c3cccc(Cl)c3)cc2C2CC(c3ccccc3)=NN2C(C)=O)cc1` (stereo not drawn), the growth is 96.1% in the assay on K-562 leukemia; 46.8% in the assay with MALME-3M melanoma; 72.9% with MDA-MB-231 breast; 54.4% in the assay on RXF 393 renal; 66.9% with SF-268 CNS; 50.6% in the assay on SF-539 CNS. Also, the growth is 86.2% in the assay with UACC-257 melanoma; 89.2% in the assay on M14 melanoma; 86% in the assay on HCT-15 colon; 62.7% in the assay on HT29 colon; 72.9% in the assay on SNB-19 CNS; 66.7% in the assay with U251 CNS. For the same compound, the growth in the assay with PC-3 prostate is 69%; with SK-MEL-5 melanoma it was 77.2%; in the assay with UACC-62 melanoma it was 83.5%; with LOX IMVI melanoma it was 76.7%; in the assay on SK-MEL-28 melanoma, 69.9%; in the assay on SK-MEL-2 melanoma, -2.7% (active).

Turning to `NNC(=O)NO`, the growth is 94.8% in the assay with K-562 leukemia; 98.6% in the assay with MALME-3M melanoma; 122% in the assay on MDA-MB-231 breast; 115% in the assay with RXF 393 renal; 104% in the assay on SF-268 CNS; 104% in the assay with SF-539 CNS. The growth in the assay on UACC-257 melanoma was 112%; in the assay on M14 melanoma, 102%; in the assay with HCT-15 colon, 102%; in the assay on HT29 colon, 96%; in the assay with SNB-75 CNS it was 85.9%; in the assay on SNB-19 CNS, 108%. The growth was 104% in the assay on U251 CNS; 101% in the assay with PC-3 prostate; 105% with SK-MEL-5 melanoma; 106% in the assay on UACC-62 melanoma; 107% in the assay with SK-MEL-28 melanoma; 91.1% in the assay on SK-MEL-2 melanoma.

Source of the values: PubChem BioAssay (NCI).
